ELG1 DNA repair: qHTS screen for small molecules that inhibit ELG1-dependent DNA repair in human embryonic kidney (HEK293T) cells expressing luciferase-tagged ELG1; HEK293T ELG1-luciferase reporter, luminescence, 16 h; DNA damage induced by 5-fluorouridine; Potency, µM (series often up to 46.1 µM), most hits filed as inhibitors; 330,000 tested, 2.3% active; also: nearly all actives have a fitted effect of over 55% in size
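DMSO vehicle served as the neutral condition. Each well held 2,000 cells given 5-fluorouridine plus compound; after 16 hr at 37 °C/5% CO2, ONE-Glo was added and luciferase measured 30 min later.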
Rab9 promoter act: qHTS Assay for Rab9 Promoter Activators. Huh7 Rab9 promoter-luciferase reporter, luminescence, 24 h. Potency, µM (highest dose often 9.22 µM), most hits filed as activators. 320,000 tested, 2.8% active; also: nearly all actives have a fitted effect of over 60% in size
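Huh7 reporter line, Rab9 promoter upstream of luciferase. Compound exposure 24 h at 37 °C in reduced-serum medium with 10% FBS. Read-out: luminescence.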
NPC1 promoter act: qHTS Assay for NPC1 Promoter Activators; Huh7 NPC1 promoter luciferase reporter, 24 h; Potency, µM (series often up to 9.22 µM), hits mostly activators; 320,000 tested, 2.4% active; also: nearly all actives have a fitted effect of over 60% in size
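In 1536-well qHTS, Huh7 cells harboring an NPC1 promoter–luciferase construct received compound for 24 h; activation was quantified by luminescence following luciferase reagent addition.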
FLuc counter: qHTS profiling assay for firefly luciferase inhibitor/activator using purifed enzyme and Km concentrations of substrates (counterscreen for miR-21 project); purified FLuc, Km substrates, luminescence inhibition; Luciferin 4-monooxygenase (Photinus pyralis), P08659; 360,000 tested, 6.9% active; Potency, µM (series often up to 57.5 µM), most hits filed as inhibitors; also: nearly all actives have a fitted effect of over 55% in size
Target sequence (P08659 whole entry, looked up): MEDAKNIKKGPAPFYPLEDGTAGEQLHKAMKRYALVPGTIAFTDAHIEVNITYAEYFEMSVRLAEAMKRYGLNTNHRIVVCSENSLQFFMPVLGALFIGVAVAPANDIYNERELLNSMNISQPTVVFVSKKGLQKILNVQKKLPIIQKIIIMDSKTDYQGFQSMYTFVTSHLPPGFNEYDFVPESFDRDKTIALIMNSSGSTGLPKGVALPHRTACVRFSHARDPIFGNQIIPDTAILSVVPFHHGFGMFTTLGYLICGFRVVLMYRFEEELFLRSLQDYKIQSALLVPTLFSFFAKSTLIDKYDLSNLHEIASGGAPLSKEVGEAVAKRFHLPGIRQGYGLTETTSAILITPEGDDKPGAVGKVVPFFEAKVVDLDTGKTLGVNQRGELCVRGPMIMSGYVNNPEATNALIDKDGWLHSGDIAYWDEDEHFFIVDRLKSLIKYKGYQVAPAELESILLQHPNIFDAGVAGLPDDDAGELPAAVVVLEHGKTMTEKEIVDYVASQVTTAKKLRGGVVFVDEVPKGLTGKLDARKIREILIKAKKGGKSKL
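Purified P. pyralis luciferase, 10 nM final, with Km-level 10 uM D-luciferin and 10 uM ATP in 50 mM Tris acetate pH 7.5, 10 mM Mg acetate, 0.01% Tween-20, 0.05% BSA; 6-point qHTS titration about 60 µM downward; luminescence read.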
ELG1 genotoxic: qHTS screen for small molecules that induce genotoxicity in human embryonic kidney (HEK293T) cells expressing luciferase-tagged ELG1 | HEK293T ELG1-luciferase reporter, luminescence, 16 h | Potency, µM (doses to about 46 µM), most hits filed as activators | 330,000 tested, 1.3% active; also: nearly all actives have a fitted effect of over 60% in size
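Quantitative HTS format in 1536-well plates. HEK293T ELG1-luciferase reporter cells receive test compound and are incubated 16 hr at 37 °C, 5% CO2; ONE-Glo added, 30 min room temperature, then luminescence read.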
SMN2 splice enh: qHTS Assay for Enhancers of SMN2 Splice Variant Expression. HEK293 SMN2-luciferase splicing reporter, luminescence, 30-36 h. Potency, µM (doses to about 46.1 µM), usual class: activators. 210,000 tested, 2.8% active; also: nearly all actives have a fitted effect of over 55% in size
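HEK293 cells carry an SMN2 minigene-luciferase reporter in which exon 7 inclusion puts luciferase in frame. Cells were seeded at 2000 cells/well, attached for 10-12 hours, then exposed to compounds for 30-36 hours at 37C before ONE-Glo luminescence.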
ELG1 FLuc counter: qHTS screen for small molecules that inhibit ELG1-dependent DNA repair: Hit Confirmation in Cell-Based Luciferin Assay; shares compounds with ELG1 DNA repair; cell-free firefly luciferase luminescence counter-screen, ViewLux; Potency, µM (series often up to 46.1 µM), hits mostly inhibitors; 350 tested, 3% active
ELG1 Luc conf: HTS assay for small molecules that inhibit ELG1-dependent DNA repair in human embryonic kidney (HEK293T) cells expressing luciferase-tagged ELG1: Hit Confirmation | 670 tested, 68% active | AID 624248, 2012 | HEK293T ELG1-luciferase levels, luminescence; cells co-treated with 5-fluorouridine | Potency, µM (titrated, usually from 46.1 µM), actives largely listed as inhibitors | shares compounds with ELG1 DNA repair; also: nearly all actives have a fitted effect of over 55% in size
ELG1-Luc MMS: confirmation of human ELG1 repair inhibitors, MMS stimulated; 670 tested, 53% active; HEK293T luciferase-tagged ELG1 level, MMS stimulated; Potency, µM (series often up to 46.1 µM), usual class: inhibitors; AID 624249; shares compounds with ELG1 DNA repair; also: nearly all actives have a fitted effect of over 60% in size
ELG1 5-FU: qHTS screen for small molecules that inhibit ELG1-dependent DNA repair: Hit Confirmation with 5FU Viability; 670 tested, under 10 active; cell viability with 5-FU, ELG1-dependent repair; Potency, µM (doses to about 46.1 µM), most hits filed as cytotoxic; shares compounds with ELG1 DNA repair; AID 624250, 2012;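 also: ELG1-luc HEK293T cells cotreated with 5-fluorouridine at 10 µM final; viability measured 16 h after compound addition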
ELG1 MMS cell: qHTS screen for small molecules that inhibit ELG1-dependent DNA repair: Hit Confirmation with MMS Viability. shares compounds with ELG1 DNA repair. Cell viability with MMS, ELG1-dependent DNA repair. Potency, µM (doses to about 46.1 µM), usual class: cytotoxic. 670 tested, 33% active. AID 624251, 2012;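 also: ELG1-luc HEK293T cells co-treated with 10 µM MMS; viability read 16 h after compound addition; nearly all actives have a fitted effect of over 60% in size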
ELG1 unstim viab: qHTS screen for small molecules that inhibit ELG1-dependent DNA repair: Hit Confirmation with Unstimulated Viability Assay; cell viability counter-screen, unstimulated, luminescence; AID 624252, 2012; Potency, µM (series often up to 45.9 µM), hits mostly cytotoxic; shares compounds with ELG1 DNA repair; 900 tested, 8% active;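 also: compound exposure lasted 16 hours before reading; nearly all actives have a fitted effect of over 55% in size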
FLuc biochem: qHTS screen for small molecules that inhibit ELG1-dependent DNA repair: Hit Confirmation in Biochemical Luciferin Assay; shares compounds with ELG1 DNA repair; purified firefly luciferase, luminescence counter-screen; Potency, µM (series often up to 57.5 µM), usual class: inhibitors; 350 tested, 10% active
Large screens that a line does not name were inactive (follow-up assays come after a bar, where shown). Sampled rows, rich in hits. Any-hit rate of the full collection: about 9.4%. Calls follow the shape of the dose curve; as a rule, active = well fitted curve in the direction sought with a large enough effect; inconclusive = small, poorly fitted or top-dose-only effect, or another doubt; inactive = no such curve, though single readings can be large; an effect the other way counts as inactive or inconclusive.

O=C(Cn1cnc2ccccc21)Nc1ccc(SC(F)F)cc1	ELG1 DNA repair 2.1µM, FLuc counter inconclusive | ELG1 Luc conf inactive | ELG1-Luc MMS 1.6µM | ELG1 5-FU inactive | ELG1 MMS cell 1.8µM | ELG1 unstim viab inconclusive
CCCC(c1cc(C(C)(C)C)c(O)cc1C)c1cc(C(C)(C)C)c(O)cc1C	none (no result: ELG1 DNA repair, Rab9 promoter act, NPC1 promoter act, FLuc counter, ELG1 genotoxic)
CCn1cc(C(=O)N2CCN(c3cccc(C)c3C)CC2)c2cc(OC)c(OC)cc2c1=O	none (no result: ELG1 DNA repair, Rab9 promoter act, NPC1 promoter act, ELG1 genotoxic)
N#Cc1cc2cc3c(cc2nc1SCC(=O)N1CCOCC1)OCO3	ELG1 DNA repair inconclusive, Rab9 promoter act 1.6µM, NPC1 promoter act 1.3µM, ELG1 genotoxic 3.7µM (no result: FLuc counter, SMN2 splice enh) | ELG1 FLuc counter inactive | ELG1 unstim viab inactive | FLuc biochem inactive
Cc1cccc(C(=O)OCC(=O)c2c(N)n(CC(C)C)c(=O)n(C)c2=O)c1[N+](=O)[O-]	ELG1 DNA repair 4.5µM, ELG1 genotoxic inconclusive (no result: SMN2 splice enh) | ELG1 Luc conf 13µM | ELG1-Luc MMS 7.1µM | ELG1 5-FU inactive | ELG1 MMS cell 6.3µM | ELG1 unstim viab inconclusive
CCOC(=O)c1cnc(N(C)C)nc1SC(=N)N	none (no result: ELG1 DNA repair, Rab9 promoter act, NPC1 promoter act, FLuc counter, ELG1 genotoxic)
C=C1C(c2ccc(C)cc2)=CCc2cc(C)cc(C)c21	SMN2 splice enh 14.1µM (no result: ELG1 DNA repair, Rab9 promoter act, NPC1 promoter act, FLuc counter, ELG1 genotoxic) | ELG1 FLuc counter inactive | ELG1 unstim viab inconclusive | FLuc biochem 5.17µM
COc1ccc(CNC(=O)c2ccc3c(c2)N(Cc2cc(C)ccc2C)C(=O)CS3)cc1	none (no result: ELG1 DNA repair, Rab9 promoter act, NPC1 promoter act, ELG1 genotoxic)
Cc1cccn2c(CNCC3(c4ccccc4)CCCC3)c(C(=O)N3CCOCC3)nc12	ELG1 DNA repair 2.9µM (no result: SMN2 splice enh) | ELG1 Luc conf inconclusive | ELG1-Luc MMS 13µM | ELG1 5-FU inactive | ELG1 MMS cell 25µM | ELG1 unstim viab inconclusive

Bioassay records as filed in PubChem BioAssay.
